SW480 rerep – A quantitative high throughput screen for small molecules that induce DNA re-replication in SW480 colon adenocarcinoma cells. AID 624297, 2012. 340,000 compounds, 1.8% hits. Potency, µM (titrated, usually from 46.1 µM), without a hit: at the highest dose re-replication activation, usual class: activators. SW480 DNA re-replication, Hoechst DNA content imaging, 48 h; further: % of control where 0% means no effect; nearly all actives have a fitted effect of over 55% in size
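SW480 cells exposed to compounds for 48 hr at 37 C, 5% CO2, then Hoechst-stained 40 min. Nuclear DNA content imaged by fluorescence scanning (405 nm excitation, 500-530 nm emission); re-replication scored as increased high-intensity nuclei.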
KB-3-1 cytotox – qHTS assay for MDR1-selective chemotherapeutics: Primary screen using the parental adenocarcinoma cell KB-3-1; KB-3-1 viability, CellTiter-Glo ATP luminescence, 72 h; Potency, µM (series often up to 46.1 µM), most hits filed as cytotoxic; 400,000 compounds, 1.4% hits; AID 1347075, 2019; further: on the % scale 0 is the no-effect control and ±100 the full control effect; nearly all actives have a fitted effect of over 60% in size
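Using CellTiter-Glo luminescence, growth of non-resistant KB-3-1 adenocarcinoma cells is assessed 72 h after pin-tool compound addition at 37 °C. Normalized responses across the concentration series yield fitted curves.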
KB-V1 MDR tox – qHTS assay for MDR1-selective chemotherapeutics: Primary screen using the drug-selected MDR subline cells KB-V1 | AID 1347076, 2019 | 400,000 compounds, 3.4% hits | KB-V1 MDR cells viability, CellTiter-Glo, 72 h | Potency, µM (top dose mostly 46.1 µM), actives largely listed as cytotoxic; further: on the % scale 0 is the no-effect control and ±100 the full control effect; nearly all actives have a fitted effect of over 60% in size
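KB-V1, DMEM (no phenol red) + 10% FBS; cpd pin-transferred, titration series; 72 h, 37 degrees C; CellTiter-Glo, luminescence. Data normalized, curve-fit.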
MCF10A rerep – A quantitative high throughput screen for small molecules that induce DNA re-replication in MCF 10a normal breast cells. Potency, µM (highest dose often 46.1 µM), for the others: top-dose activity, positive = re-replication, usual class: activators. AID 624296, 2012. MCF 10A DNA re-replication, Hoechst nuclear intensity, 48 h. 350,000 compounds, 2.9% hits; further: % of control where 0% means no effect; nearly all actives have a fitted effect of over 50% in size
ELG1 DNA repair – qHTS screen for small molecules that inhibit ELG1-dependent DNA repair in human embryonic kidney (HEK293T) cells expressing luciferase-tagged ELG1 | HEK293T ELG1-luciferase reporter, luminescence, 16 h; DNA damage induced by 5-fluorouridine | Potency, µM (top dose mostly 46.1 µM), inactives show at the highest dose activity change, negative = inhibition, hits mostly inhibitors | 330,000 compounds, 2.3% hits | AID 504467, 2011; further: on the % scale 0 is the no-effect control and ±100 the full control effect; nearly all actives have a fitted effect of over 55% in size
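Quantitative HTS, concentration-response format. 2,000 cells/well co-treated with 5-fluorouridine and compound, 16 hr in 5% CO2 at 37 °C; ONE-Glo luminescence read after 30 min.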
Active calls of the source: *; i = inactive; ? = inconclusive; · = no result shown; ! = not active in a repeat. An excerpt weighted towards active compounds, which were near 8.1% of everything screened. The call rests on the fitted dose curve; in most records, active means well fitted curve in the direction sought with a large enough effect; inconclusive means small, poorly fitted or top-dose-only effect, or another doubt; inactive means no such curve, though single readings can be large; an effect the other way counts as inactive or inconclusive. Potency means the concentration at half of the fitted maximal effect.

SMILES	SW480 rerep	KB-3-1 cytotox	KB-V1 MDR tox	MCF10A rerep	ELG1 DNA repair
Cc1n[nH]c(C)c1S(=O)(=O)N1CCCC(C(=O)NCc2ccc(F)cc2)C1 (stereo not given)	-59.0%	i	i	0.731µM*	11.4%
Cc1ccc(N(CCC(=O)O)S(=O)(=O)c2ccccc2)cc1	-1.7%	i	i	2.7%	5.6%
COc1cc(C(=O)OCC(=O)NC2CC2)cc(OC)c1OC	-34.9%	i	i	4.8%	?
O=C(CN(c1ccccc1F)S(=O)(=O)c1ccccc1)Nc1ccccc1C(=O)N1CCOCC1	-0.5%	i	i	?	5.4%
COc1ccc([C@]2(C(C)C)ON(c3ccccc3C(F)(F)F)C2=O)cc1	-2.6%	i	i	6.8%	-11.0%
CC(=O)COc1nc2c(c(-c3ccco3)c1C#N)CCc1ccccc1-2	8.9%	?	?	?	8.2µM*
N#Cc1ccc(CN2CCN(C(=O)c3ccccc3)CC2)c(Cl)c1	-5.7%	i	20.6µM*	-0.1%	-15.9%
Cc1ccc(S(=O)(=O)ON2C(=O)c3cccc4cccc(c34)C2=O)cc1	-16.8%	i	i	-1.5%	11.5%
O=S(=O)(c1ccc(Nc2ccc(-c3ccc4c(c3)OCCO4)nn2)cc1)N1CCCC1	-7.5%	i	?	-0.4%	?
Cc1cc(SCC(=O)N/N=C/c2ccc(O)cc2O)nc2ccccc12	11.6µM*	?	i	18.3%	2.0%
Cc1cccc(C(=O)Nc2ccc(C(=O)N/N=C/c3ccc4c(c3)OCO4)cc2)c1	3.7%	?	?	19.3%	7.9%
CCC1(c2ccccc2)NC(=O)N(CC(=O)NNC(=O)c2ccc(F)cc2)C1=O (stereo not given)	4.3%	i	i	-0.3%	-1.7%
O=S(=O)([N-]c1nc2ccccc2nc1-[n+]1ccc(CCCc2ccccc2)cc1)c1cccs1	-10.3%	i	?	0.0%	-9.1%
N#C/C(=C/c1ccncc1)c1nc2ccccc2s1	1.3%	i	i	?	4.7%
CC(=O)Nc1ccc(S(=O)(=O)N2CCN(Cc3ccccn3)CC2)cc1	-2.6%	i	i	-2.4%	-0.7%
Cc1ccc(S(=O)(=O)Nc2ccc3nc(N)sc3c2)cc1	-2.8%	?	20.6µM*	21.0%	?
COc1ccc(Nc2nc(N3CCCCC3)nc3ccccc23)c(OC)c1	-3.0%	?	i	24.7%	23.1µM*
C/C(=N\O)C(C)(C)Nc1cccc(F)c1	-9.8%	i	i	6.6%	12.7%
CCOC(=O)N1CCN(CCC(=O)Nc2ccc(OC)cc2)CC1	-6.1%	i	i	-0.3%	-1.7%
Cn1c(COc2ccccc2)nnc1SCc1nc2ccccc2[nH]1	?	i	?	?	-14.5%
O=C(Nc1ccc2c(c1)CCC2)c1ccccc1	0.2%	i	?	12.8%	?
Cc1ccc(-c2nc3c(c(=O)c4ccccc4n3C)c(=O)n2Cc2ccco2)cc1	18.4µM*	i	i	1.9%	-21.0%
COCCn1c(N)c(S(=O)(=O)c2cccs2)c2nc3ccccc3nc21	9.0%	i	i	23.1µM*	-9.6%
Nc1cc(N)nc(SCCOc2ccccc2F)n1	0.0%	i	23.1µM*	16.7%	?
NS(=O)(=O)c1ccc(NS(=O)(=O)c2ccc(NC(=S)Nc3ccccc3)cc2)cc1	2.1%	i	i	-0.5%	14.6%
SMILES	SW480 rerep	KB-3-1 cytotox	KB-V1 MDR tox	MCF10A rerep	ELG1 DNA repair
Cc1ccc(C)c(NS(=O)(=O)c2ccc(OCC(=O)N3CCCC3)cc2)c1	-6.0%	i	20.6µM*	22.9%	-1.3%
CC(C)CSC1=NSC2=NC(=O)/C(=C\c3coc4ccccc4c3=O)C(=N)N12	-9.3%	i	i	20.6µM*	-1.2%
Cc1nc2ccc(NS(=O)(=O)c3ccc(Br)cc3)cc2s1	1.8%	23.1µM*	i	-3.5%	-0.4%
CCOC(=O)C1=C(N)n2c(s/c(=C\c3ccco3)c2=O)=C(C(=O)OCC)C1c1ccco1 (stereo not given)	?	16.4µM*	4.61µM*	5.8µM*	-18.9%
C=CC[n+]1ccc(/C=C2\C=Cc3cc(C)ccc3N2CC)c2ccccc21	100.9%	8.2µM*	i	?	1.3µM*
O=C(N/N=C/c1ccncc1)c1cccc(NC(=O)c2ccc(Cl)cc2)c1	-4.4%	i	i	-3.0%	10.0%
Nc1c(C(=O)N/N=C/c2ccc(F)cc2)oc2nc(-c3ccccc3)cc(-c3ccco3)c12	355.4%	i	i	20.6µM*	-24.8%
CC(/C=N/NC(=O)c1cc(-c2ccc(C)o2)[nH]n1)=C\c1ccccc1	18.4µM*	i	i	23.1µM*	-3.3%
Cc1c(-c2ccccc2)nnn1-c1ccc(F)cc1F	0.1%	i	i	3.4%	?
CN1C(=O)NC(c2ccc(O)cc2)C2=C1CN(c1ccc(O)cc1)C2=O (stereo not given)	5.5%	i	i	?	8.6%
COc1ccc(C=O)cc1COc1ccc2c(c1)OCO2	3.66µM*	?	?	?	14.3%
Cc1c(O)c(S(=O)c2ccccc2)c(=O)n(-c2ccccc2)c1-c1ccccc1 (stereo not given)	-1.9%	i	i	13.4%	14.4%
Cc1ccc(-c2cc3nccc(-c4cc([N+](=O)[O-])ccc4O)n3n2)cc1	·	23.1µM*	?	·	·
CCCCCCc1cc2cc(C(=O)NCc3ccccc3)c(=N)oc2cc1O	?	i	i	7.31µM*	-0.5%
CC(/C=N/NC(=O)CSc1nc2ccccc2n1C)=C\c1ccco1	?	i	?	20.6µM*	-17.5%
CCN(CC)S(=O)(=O)c1cc(NC(=O)c2cc(-c3ccccn3)nc3ccccc23)ccc1C	0.1%	i	?	?	8.2µM*
c1ccn2cc(-c3ccc4c(c3)OCCO4)nc2c1	-2.6%	?	?	1.7%	?
Cc1ccc(C(=O)NC(Cc2ccc(C(C)(C)C)cc2)C(=O)O)cc1 (stereo not given)	-10.1%	i	i	-7.6%	8.4%
Cc1ccc(S(=O)(=O)Nc2ccc3nc(C)sc3c2)cc1	-1.7%	i	?	-3.3%	-2.7%
Cc1c(C(=O)N2CCN(Cc3nccn3C)CC2)oc2c(F)cccc12	·	i	i	·	·

Compound activity as filed in PubChem.
